This passage reports % Hoechst-high responders, % tubulin-high responders and toxicity results from PubChem BioAssay AID2205 (University of Pittsburgh Molecular Library Screening Center, 2009).

Structures are written as SMILES. Screen size: about 200,000 compounds; about 1,600 (0.8%) were called active.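 The calls were made as follows: active = plate Z-score above 3 for both tubulin-high and condensed-nucleus cell shares, with cell loss under 80%, at 10 µM; inactive = the rest, inconclusive results apart.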 This excerpt belongs to a sample that is enriched for actives.

The test can be described thus: tubulin staining increase by stabilizing compounds – imaging, high-content imaging, primary screen (AID 2205).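 As to % tubulin-high responders: anti alpha tubulin signal scored within the nucleus-defined area of each cell.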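 As to toxicity: 0% = mean cell density of plate MIN control wells and 100% = no cells.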 The following applies: HeLa tubulin immunostaining HCS, 24 h, at 10 µM; % Hoechst-high responders: measured here: nuclear condensation Hoechst responders, stronger effect = higher value, share of cells brighter than vehicle mean+2SD; % tubulin-high responders: stronger effect = higher value, share of cells brighter than vehicle mean+2SD; toxicity: measured here: cytotoxicity by cell density.
`CC[C@H]1CN2CCc3cc(OC)c(OC)cc3[C@@H]2C[C@@H]1C[C@H]1NCCc2cc(OC)c(OC)cc21`: the % Hoechst-high responders turned out to be 20.9%, the % tubulin-high responders was 55.7% (active) and the toxicity came to 75.2%.
On the same counts, the results for `O=C(NC1CCCCCC1)c1cccnc1Sc1ccc(Cl)cc1` are 1.73%, 4.58% (inactive) and 7.66%.
For `CN1CCN(c2ccc(NC(=O)c3ccc4c(c3)[nH]c(=O)n4Cc3ccc(F)cc3)cc2)CC1` the same measures were 2.93%, 3.59% (inactive) and 6.48%.
For `O=C(Cc1ccccc1)NC(=S)Nc1ccc(N2CCCCC2)cc1` the same measures were 2.7%, 1.21% (inactive) and 5.2%.
In the case of `CCOC(=O)c1sc2nc(CSCC(=O)OCc3ccc(C(=O)OC)o3)[nH]c(=O)c2c1C`, the % Hoechst-high responders was 1.26%, the % tubulin-high responders is 1.86% (inactive) and the toxicity is 6.86%.
For `CCOc1ccc(NS(=O)(=O)c2ccc(C)c(C(N)=O)c2)cc1` the same measures were 2.61%, 1.97% (inactive) and 4.14%.
For `CCCOC(=O)c1[nH]c2c(c1C)C(=O)CC(c1cccs1)C2` (stereo not given) the same measures were 49.4%, 25.2% (active) and 48.6%.
On the same counts, the results for `Cc1ccc(S(=O)(=O)C2(S(=O)(=O)c3ccc(C)cc3)CCCC2)cc1` are 39.1%, 36.4% (active) and 67.7%.
With `CC1(C)CC(=O)C(CC(=O)N2CCC(Cc3ccccc3)CC2)C(=O)C1`, the % Hoechst-high responders worked out at 2.54%, the % tubulin-high responders is 4.67% (inactive) and the toxicity worked out at 7.14%.
For `CCS(=O)(=O)Nc1ccc(C2=NN(C(C)=O)C(c3cccs3)C2)cc1` (stereo not given) the same measures were 60.7%, 26.1% (active) and 26.6%.
For `CCOc1cc(NS(=O)(=O)c2ccc(OC)cc2)c(OCC)cc1NC(C)=O` the same measures were 0.933%, 2.92% (inactive) and 3.17%.
`Cc1cc(C(=O)OCC(=O)NCc2ccco2)c(C)n1-c1ccccc1`: the % Hoechst-high responders amounted to 31.8%, the % tubulin-high responders was 24.1% (active) and the toxicity stood at 57.4%.
For `Cc1ccc(S(=O)(=O)NC(=O)N2CCCC(C)(C)C2)cc1` the same measures were 0.922%, 1.38% (inactive) and 2.22%.
On the same counts, the results for `Cc1cc(C)n(-c2nc(C(F)(F)F)nc3ccccc23)n1` are 2.48%, 5.42% (inactive) and 5.25%.
For the molecule `COc1ccc(C(=O)Nc2ccc(F)cc2F)cc1`, the % Hoechst-high responders was 1.66%, the % tubulin-high responders was 1.84% (inactive) and the toxicity was found to be 2.01%.
On the same counts, the results for `CCCOC(=O)c1[nH]c2c(c1C)C(=O)CC(c1cc(OC)c(OC)c(OC)c1)C2` (stereo not given) are 1.51%, 5.08% (inactive) and 9.25%.
Regarding `CCOC(=O)CSC1=C(C#N)C(c2sccc2C)CC(=O)N1` (stereo not given), the % Hoechst-high responders was found to be 46%, the % tubulin-high responders is 25.8% (active) and the toxicity turned out to be 48.2%.
For `Cc1cccc(C(=O)Nc2ccccc2C(=O)NCc2cccnc2)c1` the same measures were 2.76%, 2.92% (inactive) and 4.59%.
With `CC1CCc2c(sc3nc4n(c(=O)c23)CCS4)C1` (stereo not given), the % Hoechst-high responders turned out to be 1.5%, the % tubulin-high responders is 1.55% (inactive) and the toxicity is 8.83%.
For `O=C(/C=C/c1cccs1)NCc1cccnc1` the same measures were 2.05%, 2.55% (inactive) and 5.06%.
On the same counts, the results for `c1ccc(CN=C2Nc3ccccc3CS2)nc1` are 1.84%, 4.7% (inactive) and 4.5%.
For `CN(CC(=O)NC1CCCC1)S(=O)(=O)c1cnc[nH]1` the same measures were 1.61%, 4.66% (inactive) and 8.08%.
On to `CN1CCN(C(=O)/C(=C\c2ccc3c(c2)OCO3)NC(=O)c2cccs2)CC1`, for which the % Hoechst-high responders amounted to 1.07%, the % tubulin-high responders was 1.67% (inactive) and the toxicity turned out to be 6.65%.
For `CN1C(=O)/C(=C\c2ccc(-c3ccccc3)o2)SC1=S` the same measures were 1.77%, 6.05% (inactive) and 4.81%.
On the same counts, the results for `O=c1cc(N2CCCCC2)c(-c2ccccc2)nn1Cc1cccc(F)c1` are 0.91%, 7.03% (inactive) and 4.95%.
On the same counts, the results for `CCOc1ccc(C2C(C(=O)NC)=C(C)Nc3nc4ccccc4n32)cc1OC` (stereo not given) are 1.52%, 3.35% (inactive) and 7.37%.
Regarding `O=C1CC(=O)Nc2cc(S(=O)(=O)N3CCN(c4cccc(C(F)(F)F)c4)CC3)ccc2N1`, the % Hoechst-high responders came to 10.2%, the % tubulin-high responders was 22.1% (active) and the toxicity was 36.8%.
As for `NC1=NC(=O)S/C1=C\c1ccc(O)cc1`, the % Hoechst-high responders is 3.29%, the % tubulin-high responders is 1.93% (inactive) and the toxicity is 4.56%.
For the molecule `CCN1/C(=C\c2ccc3ccccc3[n+]2CC)Sc2cc(C)ccc21`, the % Hoechst-high responders amounted to 5.5%, the % tubulin-high responders was 8.18% (active) and the toxicity came to 19.1%.
For `O=S(=O)(c1ccc(F)cc1)N1CCN(C(=S)NCc2ccco2)CC1` the same measures were 3.02%, 4.87% (inactive) and 5.01%.
On the same counts, the results for `CC(=O)Nc1ccc(Nc2c3ccccc3nc3ccccc23)cc1` are 8.03%, 12.5% (inactive) and 40.3%.
On the same counts, the results for `CC(=O)c1cc(-c2ccccc2)n(CC(=O)NC2CCCCC2)c1C` are 1.48%, 1.98% (inactive) and 2.82%.
Turning to `O=C(c1cnn(-c2ccc(Cl)cc2)c1)c1ccccc1O`, the % Hoechst-high responders came to 3.19%, the % tubulin-high responders was 3.73% (inactive) and the toxicity is 2.4%.
As for `CCc1nnc(NS(=O)(=O)c2ccc(N=Cc3c(C)[nH]n(-c4ccc(C)cc4)c3=O)cc2)s1`, the % Hoechst-high responders was found to be 2.28%, the % tubulin-high responders is 1.91% (inactive) and the toxicity is 6.1%.
On the same counts, the results for `COC(=O)C1C(=O)NCC1c1ccc(C)cc1` (stereo not given) are 1.21%, 1.21% (inactive) and 6.65%.
